The values that follow come from PubChem BioAssay AID865 (The Scripps Research Institute Molecular Screening Center, 2007).

The nature of this assay: activators of NFAT-driven beta-lactamase reporter, confirmation, counter-screen for GALR2 agonist project, CHO NFAT-bla cells, FRET readout (AID 865).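 Further: 0% = DMSO with PBS wells and 100% = thapsigargin positive control wells.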 The settings on record: at 5.6 µM, stronger effect = higher value.

The other results are listed elsewhere or left out. Unmarked numbers belong to inactive results.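 How the source made its calls: active means activation above the screen-wide mean activation plus 3 SD (cut at about 8% in these data); inactive means the rest.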

In the case of `Cc1cccc(N2C(=O)NC(=O)/C(=C\c3cnn(-c4ccccc4)c3)C2=O)c1`, the activation is 0.39%.
